Assay results taken from PubChem BioAssay (EPA / NIEHS).
Records with an inconclusive call do not appear. Active and inactive are the calls of the source. The calls were made as follows, unless noted: active = hit-call score of the fitted dose curve at least 0.9, where 1 is the maximum; inactive = score below 0.9.

Key:
[1] = biological target: human RAR-related Orphan Receptor gamma (RORg), RORC (gene 6097) (UniProt P51449); assay: ATG_RORg_TRANS: Attagene TRANS-FACTORIAL HepG2 Assay for human RAR-related Orphan Receptor gamma (RORg) (AID 2283011; active = hit-call score of the fitted dose curve at least 0.9, where 1 is the maximum)
Outline: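 Chimeric RORg-Gal4 transactivation in transfected HepG2; 24 h exposure; RT-PCR/capillary electrophoresis readout of reporter mRNA, DMSO baseline.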

[2] = biological target: human Retinoid X Receptor beta (RXRb), RXRB (gene 6257) (UniProt P28702); assay: ATG_RXRb_TRANS: Attagene TRANS-FACTORIAL HepG2 Assay for human Retinoid X Receptor beta (RXRb) (AID 2283013; active = hit-call score of the fitted dose curve at least 0.9, where 1 is the maximum)
Outline: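 Readout is reporter transcript induction after 24 h dosing. It is measured by RT-PCR of total RNA followed by fluorescent capillary electrophoresis. HepG2 liver cells carry transfected multiple reporter units driven by an exogenous RXRb-Gal4 fusion; activity is relative to DMSO.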

[3] = biological target: human Thyroid Receptor alpha (THRa1), THRA (gene 7067) (UniProt P10827); assay: ATG_THRa1_TRANS: Attagene TRANS-FACTORIAL HepG2 Assay for human Thyroid Receptor alpha (THRa1) (AID 2283014; active = hit-call score of the fitted dose curve at least 0.9, where 1 is the maximum)
Outline: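 Measured here is mRNA from a GAL4-UAS reporter in transfected HepG2 cells carrying a Gal4-fused receptor, 24 h post-dose. DMSO served as negative control and baseline.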

[4] = read-out: E-selectin (Homo sapiens) (UniProt P16581); assay: BSK_3C_Eselectin: BioMAP Diversity Plus: 3C Assay for Eselectin Biomarker Activity (AID 2283015); conditions: primary human endothelial cells (HUVEC); actives raise or lower the signal;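 also: cell surface E-selectin protein quantified by ELISA 24 h after dosing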
Outline: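 Endpoint derived by bidirectional fitting against DMSO vehicle; signal is ELISA-detected E-selectin from primary HUVEC at 24 h post-dosing, with parallel SRB staining (0.1% SRB, 560 nm) flagging cytotoxicity.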

[5] = read-out: Interleukin-1 alpha (IL1a), IL1A (gene 3552); assay: BSK_BE3C_IL1a: BioMAP Diversity Plus: BE3C Assay for Interleukin-1 alpha (IL1a) Biomarker Activity (AID 2283016); conditions: primary human bronchial epithelial cells; actives raise or lower the signal
Outline: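 IL-1a measured by ELISA after 24 h treatment of human primary bronchial epithelial cells, with gain or loss of signal fitted versus DMSO. Parallel cultures stained with SRB gauge overt cytotoxicity.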

[6] = read-out: Monocyte Chemoattractant Protein-1 (MCP1), CCL2 (gene 6347); assay: BSK_3C_MCP1: BioMAP Diversity Plus: 3C Assay for Monocyte Chemoattractant Protein-1 (MCP1) Biomarker Activity (AID 2283017); conditions: primary human endothelial cells (HUVEC); actives raise or lower the signal
Outline: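 Using human vascular primary endothelium, researchers measured MCP-1 by ELISA 24 h after treatment, with DMSO serving as negative control for bidirectional fitting.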

[7] = read-out: Human Leukocyte Antigen - DR isotype (HLADR), HLA-DRA (gene 3122); assay: BSK_3C_HLADR: BioMAP Diversity Plus: 3C Assay for Human Leukocyte Antigen - DR isotype (HLADR) Biomarker Activity (AID 2283019); conditions: primary human endothelial cells (HUVEC); actives raise or lower the signal;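 as to outcome: ELISA of cell-surface HLA-DR on HUVEC 24 h after dosing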
Outline: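 Compound added to primary HUVEC cultures, 24 h incubation, then HLA-DR determined by ELISA; endpoint derived by bidirectional fitting relative to DMSO negative control.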

[8] = read-out: Monokine induced gamma interferon (MIG), CXCL9 (gene 4283); assay: BSK_3C_MIG: BioMAP Diversity Plus: 3C Assay for Monokine induced gamma interferon (MIG) Biomarker Activity (AID 2283021); conditions: primary human endothelial cells (HUVEC); actives raise or lower the signal
Outline: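 ELISA measurement of MIG in human umbilical vein endothelial cells 24 h after treatment. Cytotoxicity tracked by SRB staining in parallel cultures; gain or loss of signal fitted relative to DMSO.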

[9] = biological target: human Vitamin D Receptor (VDR), VDR (gene 7421) (UniProt P11473); assay: ATG_VDR_TRANS: Attagene TRANS-FACTORIAL HepG2 Assay for human Vitamin D Receptor (VDR) (AID 2283022; active = hit-call score of the fitted dose curve at least 0.9, where 1 is the maximum)
Outline: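 Multiplexed TRANS reporter in HepG2; 24 h treatment; reporter mRNA by RT-PCR plus capillary electrophoresis; upregulation scored relative to DMSO.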

[10] = BSK_3C_SRB: Viability Assessment in the BioMAP Diversity Plus: 3C Assay (AID 2283023); conditions: primary human endothelial cells (HUVEC);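 also: cells read 24 h after compound dosing; fitted both ways against DMSO so a hit may be signal rise or drop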
Outline: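 Overt cytotoxicity is gauged in parallel confluent HUVEC cultures by SRB total-protein staining at the time of biomarker measurement, 24 h after dosing. Gain or loss of signal is fitted versus DMSO.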

[11] = read-out: Matrix Metallopeptidase 1 (MMP1), MMP1 (gene 4312); assay: BSK_BE3C_MMP1: BioMAP Diversity Plus: BE3C Assay for Matrix Metallopeptidase 1 (MMP1) Biomarker Activity (AID 2283024); conditions: primary human bronchial epithelial cells; actives raise or lower the signal
Outline: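 ELISA measurement of MMP-1 after 24 h compound exposure of primary human bronchial epithelial cells. Changes in either direction fitted relative to DMSO; parallel SRB staining checked overt cytotoxicity.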

[12] = BSK_3C_Vis: BioMAP Diversity Plus: 3C Assay for Morphology Visualization (AID 2283025); conditions: primary human endothelial cells (HUVEC);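 also: fitted both ways so gain or loss versus DMSO counts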;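 as to AC50: light microscopy image of cell morphology used as background control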
Outline: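 Light-microscopy visualization of HUVEC cultures at 24 h post-treatment, with DMSO as baseline for bidirectional fitting.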

[13] = read-out: Pselectin, SELP (gene 6403); assay: BSK_4H_Pselectin: BioMAP Diversity Plus: 4H Assay for Pselectin Biomarker Activity (AID 2283026); conditions: primary human endothelial cells (HUVEC); actives raise or lower the signal
Outline: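 ELISA of surface P-selectin on HUVEC, 24 h after dosing, with parallel SRB staining (0.1% after 10% TCA fixation, 560 nm) for overt cytotoxicity. Activity fitted in both directions relative to DMSO.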

[14] = BSK_4H_SRB: Viability Assessment in the BioMAP Diversity Plus: 4H Assay (AID 2283027); conditions: primary human endothelial cells (HUVEC);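 also: cells exposed to compound for 24 h before staining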
Outline: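 HUVEC, 24 h post-dose; 10% TCA fix, 0.1% SRB stain, A560 nm. Total protein = overt cytotoxicity, parallel to biomarker read. Bidirectional fit vs DMSO baseline.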

[15] = BSK_BE3C_SRB: Viability Assessment in the BioMAP Diversity Plus: BE3C Assay (AID 2283028); conditions: primary human bronchial epithelial cells;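 as to AC50: fitted both ways so AC50 may mark signal gain or loss versus DMSO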
Outline: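 SRB total-protein staining (0.1%, after TCA fixation) of chemically dosed human bronchial epithelial primary cells at 24 h; DMSO serves as the negative control for bidirectional curve fitting.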

[16] = read-out: Urokinase-type plasminogen activator receptor (uPAR), PLAUR (gene 5329); assay: BSK_4H_uPAR: BioMAP Diversity Plus: 4H Assay for Urokinase-type plasminogen activator receptor (uPAR) Biomarker Activity (AID 2283030); conditions: primary human endothelial cells (HUVEC); actives raise or lower the signal
Outline: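 Endpoint derived via bidirectional curve fitting against DMSO baseline; readout was ELISA detection of uPAR on umbilical vein endothelial cells at 24 h post-treatment, with SRB-stained parallel cultures assessing cytotoxicity.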

[17] = biological target: Retinoic acid receptor RXR-alpha (Homo sapiens) (UniProt P19793); assay: ATG_RXRa_TRANS: Attagene TRANS-FACTORIAL HepG2 Assay for human Retinoid X Receptor alpha (RXRa) (AID 2283012; active = hit-call score of the fitted dose curve at least 0.9, where 1 is the maximum)
Outline: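 TRANS format reporting activity of exogenous RXRa-Gal4 chimera in transiently transfected HepG2, 24 h exposure. Reporter transcripts quantified by RT-PCR with capillary electrophoresis, with gain of signal scored relative to DMSO.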

[18] = read-out: Monocyte Chemoattractant Protein-1 (MCP1), CCL2 (gene 6347); assay: BSK_4H_MCP1: BioMAP Diversity Plus: 4H Assay for Monocyte Chemoattractant Protein-1 (MCP1) Biomarker Activity (AID 2283018); conditions: primary human endothelial cells (HUVEC); actives raise or lower the signal
Outline: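 ELISA of MCP-1 (CCL2) 24 h after chemical dosing of HUVEC in the BioMAP 4H system. Gain or loss versus DMSO fitted; parallel SRB staining (560 nm) tracked overt cytotoxicity.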

[19] = read-out: Interleukin-8 (IL8), CXCL8 (gene 3576); assay: BSK_3C_IL8: BioMAP Diversity Plus: 3C Assay for Interleukin-8 (IL8) Biomarker Activity (AID 2283020); conditions: primary human endothelial cells (HUVEC); actives raise or lower the signal
Outline: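 IL-8 was measured by ELISA in HUVEC cultures 24 h after chemical dosing, with gain or loss of signal fitted relative to DMSO. Parallel SRB total-protein staining tracked overt cytotoxicity.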

[20] = read-out: Thrombomodulin, THBD (gene 7056); assay: BSK_3C_Thrombomodulin: BioMAP Diversity Plus: 3C Assay for Thrombomodulin Biomarker Activity (AID 2283029); conditions: primary human endothelial cells (HUVEC); actives raise or lower the signal
Outline: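 ELISA measurement of thrombomodulin on HUVEC surface 24 h after chemical dosing; activity fitted in both directions relative to DMSO vehicle.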

Chain of E-selectin (Homo sapiens) (P16581 whole entry, looked up): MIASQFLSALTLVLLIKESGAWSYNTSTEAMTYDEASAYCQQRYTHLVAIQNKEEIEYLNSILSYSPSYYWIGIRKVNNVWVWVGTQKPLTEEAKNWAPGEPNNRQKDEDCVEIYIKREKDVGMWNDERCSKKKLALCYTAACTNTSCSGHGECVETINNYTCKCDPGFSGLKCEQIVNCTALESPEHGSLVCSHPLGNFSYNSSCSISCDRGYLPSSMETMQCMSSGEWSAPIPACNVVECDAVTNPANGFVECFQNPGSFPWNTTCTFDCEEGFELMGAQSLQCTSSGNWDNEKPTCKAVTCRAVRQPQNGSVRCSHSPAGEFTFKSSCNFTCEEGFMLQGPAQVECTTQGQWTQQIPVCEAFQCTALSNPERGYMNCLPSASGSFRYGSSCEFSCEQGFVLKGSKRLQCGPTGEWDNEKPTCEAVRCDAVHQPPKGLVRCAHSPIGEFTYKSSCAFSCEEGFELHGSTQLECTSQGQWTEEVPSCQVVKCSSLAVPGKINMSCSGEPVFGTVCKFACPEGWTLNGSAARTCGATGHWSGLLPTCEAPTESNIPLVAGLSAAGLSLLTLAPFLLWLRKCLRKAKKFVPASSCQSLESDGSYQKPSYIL
Chain of Retinoic acid receptor RXR-alpha (Homo sapiens) (P19793 whole entry, looked up, the tested form may be a part): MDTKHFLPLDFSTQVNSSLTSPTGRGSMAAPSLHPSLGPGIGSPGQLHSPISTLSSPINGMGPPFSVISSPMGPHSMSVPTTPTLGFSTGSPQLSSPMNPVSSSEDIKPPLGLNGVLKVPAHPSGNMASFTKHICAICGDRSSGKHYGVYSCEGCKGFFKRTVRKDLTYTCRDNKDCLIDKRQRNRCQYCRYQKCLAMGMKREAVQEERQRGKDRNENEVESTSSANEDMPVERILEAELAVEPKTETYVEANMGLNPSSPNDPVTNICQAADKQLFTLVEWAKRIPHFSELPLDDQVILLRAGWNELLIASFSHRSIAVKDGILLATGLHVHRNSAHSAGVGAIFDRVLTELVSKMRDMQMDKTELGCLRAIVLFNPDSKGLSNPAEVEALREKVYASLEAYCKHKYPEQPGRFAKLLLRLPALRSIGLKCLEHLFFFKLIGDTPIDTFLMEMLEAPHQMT
Chain of human Retinoid X Receptor beta (RXRb), RXRB (gene 6257) (P28702 whole entry, looked up, the tested form may be a part): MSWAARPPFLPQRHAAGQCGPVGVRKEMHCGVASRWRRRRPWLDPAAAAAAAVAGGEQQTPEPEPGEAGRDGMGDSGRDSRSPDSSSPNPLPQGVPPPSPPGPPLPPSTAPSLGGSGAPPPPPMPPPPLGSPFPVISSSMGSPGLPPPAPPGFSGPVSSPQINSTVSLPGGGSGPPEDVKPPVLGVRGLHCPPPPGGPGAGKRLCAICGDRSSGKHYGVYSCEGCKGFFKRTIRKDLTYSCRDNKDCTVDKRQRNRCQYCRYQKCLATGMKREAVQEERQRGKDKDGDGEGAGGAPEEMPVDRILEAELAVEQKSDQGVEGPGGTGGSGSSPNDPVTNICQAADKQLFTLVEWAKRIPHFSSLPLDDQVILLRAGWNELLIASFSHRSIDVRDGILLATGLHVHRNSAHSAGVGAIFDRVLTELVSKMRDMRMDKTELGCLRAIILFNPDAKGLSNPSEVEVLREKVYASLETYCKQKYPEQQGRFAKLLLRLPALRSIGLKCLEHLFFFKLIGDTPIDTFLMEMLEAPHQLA
Chain of human RAR-related Orphan Receptor gamma (RORg), RORC (gene 6097) (P51449 whole entry, looked up, the tested form may be a part): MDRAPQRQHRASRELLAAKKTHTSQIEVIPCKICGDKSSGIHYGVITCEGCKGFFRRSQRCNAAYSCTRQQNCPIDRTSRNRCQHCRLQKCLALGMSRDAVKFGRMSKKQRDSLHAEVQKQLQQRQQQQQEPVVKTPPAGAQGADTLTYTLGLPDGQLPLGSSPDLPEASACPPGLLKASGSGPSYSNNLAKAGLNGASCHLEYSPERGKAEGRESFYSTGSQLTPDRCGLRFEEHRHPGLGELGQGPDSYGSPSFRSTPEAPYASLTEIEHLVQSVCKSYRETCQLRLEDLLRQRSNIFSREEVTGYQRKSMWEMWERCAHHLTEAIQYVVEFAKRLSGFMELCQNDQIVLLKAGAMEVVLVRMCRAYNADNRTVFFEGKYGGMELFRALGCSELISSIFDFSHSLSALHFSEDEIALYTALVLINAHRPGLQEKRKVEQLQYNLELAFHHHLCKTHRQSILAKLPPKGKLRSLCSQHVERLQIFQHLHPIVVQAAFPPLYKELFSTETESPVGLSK
Chain of human Vitamin D Receptor (VDR), VDR (gene 7421) (P11473 whole entry, looked up): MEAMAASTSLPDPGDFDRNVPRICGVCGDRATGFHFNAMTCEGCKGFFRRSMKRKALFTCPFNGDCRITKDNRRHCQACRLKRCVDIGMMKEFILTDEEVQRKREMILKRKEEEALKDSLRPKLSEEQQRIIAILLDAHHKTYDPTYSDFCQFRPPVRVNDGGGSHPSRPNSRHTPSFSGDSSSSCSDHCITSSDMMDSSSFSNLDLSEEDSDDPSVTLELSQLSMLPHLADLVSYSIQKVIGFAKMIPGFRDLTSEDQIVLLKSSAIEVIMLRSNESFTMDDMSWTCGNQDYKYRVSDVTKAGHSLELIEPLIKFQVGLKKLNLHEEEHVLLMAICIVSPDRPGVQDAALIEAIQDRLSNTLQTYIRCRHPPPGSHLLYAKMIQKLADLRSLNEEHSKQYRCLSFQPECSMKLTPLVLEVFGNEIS
Chain of human Thyroid Receptor alpha (THRa1), THRA (gene 7067) (P10827 whole entry, looked up, the tested form may be a part): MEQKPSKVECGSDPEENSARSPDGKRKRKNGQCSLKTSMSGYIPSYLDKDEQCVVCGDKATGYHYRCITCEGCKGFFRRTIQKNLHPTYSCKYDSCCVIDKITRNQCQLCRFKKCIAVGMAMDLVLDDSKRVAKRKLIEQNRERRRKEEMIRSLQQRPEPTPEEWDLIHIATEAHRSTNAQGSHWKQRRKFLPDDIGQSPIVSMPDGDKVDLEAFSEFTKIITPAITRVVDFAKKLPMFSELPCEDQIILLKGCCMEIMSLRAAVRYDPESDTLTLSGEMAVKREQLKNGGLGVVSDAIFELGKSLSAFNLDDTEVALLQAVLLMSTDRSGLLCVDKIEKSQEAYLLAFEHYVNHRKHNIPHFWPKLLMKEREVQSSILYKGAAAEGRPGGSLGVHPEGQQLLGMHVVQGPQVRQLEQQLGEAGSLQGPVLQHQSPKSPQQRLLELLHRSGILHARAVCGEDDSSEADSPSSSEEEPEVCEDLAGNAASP

## Cc1ccc(C(C)C)cc1
[1]
  outcome: inactive
[2]
  outcome: inactive
[3]
  outcome: inactive
[4]
  outcome: inactive
[5]
  outcome: inactive
[6]
  outcome: inactive
[7]
  outcome: inactive
[8]
  outcome: inactive
[9]
  outcome: inactive
[10]
  outcome: inactive
[11]
  outcome: inactive
[12]
  outcome: inactive
[13]
  outcome: inactive
[14]
  outcome: inactive
[15]
  outcome: inactive
[16]
  outcome: inactive

## OC12N=C(c3ccccc3)SC1Cc1cc(Cl)ccc12 (stereo not drawn)
[1]
  outcome: inactive
[17]
  outcome: inactive
[2]
  outcome: inactive
[4]
  outcome: inactive
[5]
  outcome: inactive
[6]
  outcome: inactive
[7]
  AC50: 33.8 µM (active)
[8]
  outcome: inactive
[9]
  outcome: inactive
[10]
  AC50: 28.1 µM (active)
[11]
  AC50: 15.3 µM (active)
[12]
  outcome: inactive
[13]
  outcome: inactive
[15]
  outcome: inactive
[16]
  outcome: inactive

## O=C1c2ccccc2C(=O)N1CCc1noc(-c2ccc(CN3CCCCCC3)s2)n1
[1]
  outcome: inactive
[17]
  outcome: inactive
[3]
  outcome: inactive
[4]
  outcome: inactive
[5]
  outcome: inactive
[6]
  outcome: inactive
[18]
  outcome: inactive
[7]
  AC50: 26.7 µM (active)
[19]
  outcome: inactive
[8]
  outcome: inactive
[10]
  outcome: inactive
[11]
  outcome: inactive
[12]
  outcome: inactive
[13]
  AC50: 17.8 µM (active)
[15]
  outcome: inactive
[16]
  AC50: 22.8 µM (active)

## Cc1cc2c(cc1C(F)(F)F)N(C(=O)Nc1ccc(Oc3cccnc3C)nc1)CC2
[1]
  outcome: inactive
[2]
  outcome: inactive
[3]
  outcome: inactive
[4]
  outcome: inactive
[5]
  outcome: inactive
[6]
  outcome: inactive
[7]
  AC50: 18.4 µM (active)
[19]
  AC50: 0.889 µM (active)
[8]
  outcome: inactive
[10]
  outcome: inactive
[11]
  outcome: inactive
[12]
  AC50: 36.6 µM (active)
[13]
  AC50: 8.67 µM (active)
[15]
  AC50: 15.8 µM (active)
[16]
  outcome: inactive

## O=C(O)c1ccccc1C(=O)OCc1ccccc1
[1]
  outcome: inactive
[17]
  outcome: inactive
[4]
  outcome: inactive
[5]
  outcome: inactive
[6]
  outcome: inactive
[18]
  outcome: inactive
[7]
  outcome: inactive
[19]
  outcome: inactive
[8]
  outcome: inactive
[10]
  outcome: inactive
[11]
  outcome: inactive
[12]
  outcome: inactive
[13]
  outcome: inactive
[15]
  outcome: inactive
[20]
  outcome: inactive
[16]
  outcome: inactive

## CC(O)CC(C)(C)O (stereo not drawn)
[1]
  outcome: inactive
[17]
  outcome: inactive
[2]
  outcome: inactive
[3]
  outcome: inactive
[4]
  outcome: inactive
[5]
  outcome: inactive
[6]
  outcome: inactive
[18]
  outcome: inactive
[7]
  outcome: inactive
[19]
  outcome: inactive
[8]
  outcome: inactive
[9]
  outcome: inactive
[10]
  outcome: inactive
[11]
  outcome: inactive
[12]
  outcome: inactive
[13]
  outcome: inactive
[14]
  outcome: inactive
[15]
  outcome: inactive
[16]
  outcome: inactive

## O=C(OCCCCCCOC(=O)c1ccccc1)c1ccccc1
[1]
  outcome: inactive
[2]
  outcome: inactive
[3]
  outcome: inactive
[4]
  outcome: inactive
[5]
  outcome: inactive
[6]
  outcome: inactive
[7]
  outcome: inactive
[8]
  outcome: inactive
[9]
  outcome: inactive
[10]
  outcome: inactive
[11]
  outcome: inactive
[12]
  outcome: inactive
[13]
  outcome: inactive
[15]
  outcome: inactive
[20]
  outcome: inactive
[16]
  outcome: inactive
